Assay outcomes (PubChem)
Ba CapD inh: Bacillus anthracis CapD inhibitors, primary screen, biochemical, fluorescence intensity | CapD gamma-glutamyltranspeptidase (Bacillus anthracis Ames Ancestor) | purified CapD enzyme, fluorescence intensity read-out; active compounds read low | z-score (test concentration not listed) | hit rate 0.23% among 140,000 | AID 492967, 2010; in the data active = z-score mostly below about -2.9, no sharp cut-off; inactive = mostly above about -1.9
* marks the source's active call; other numbers are inactive results. This excerpt belongs to a sample that is enriched for hits.

SMILES	Ba CapD inh
C[n+]1c(COc2ccccc2O)sc2ccccc21	-0.5
N#CC(=C1Nc2ccccc2N1)c1nc(C#N)c(C#N)nc1Cl	-0.8
CC(=O)N(C(C)=O)c1cc(C(=O)O)ccc1Sc1ccc(Br)cc1	-11*
C=CCSc1nnc(-c2cc(C(C)(C)C)c(O)c(C(C)(C)C)c2)s1	4
COc1ccc(C(=O)ON2C(=O)CCC2=O)cc1	-1.1
COc1ccccc1C(=O)COC(=O)c1ccc(Br)cc1	0.47
O=c1oc(-c2cccs2)nc2ccccc12	-0.025
CCCCCCCc1c2c(C)c(C(=O)OCC)[nH]c2cc2[n+]1CC(C)=C2C	54
CC1CCCCN1C(=O)Cn1ncc2c1-c1ccccc1OC2 (stereo not given)	-4*
CC[n+]1c(/C=C/Nc2ccccc2)sc2ccccc21	-4.9*
COc1cccc(NC(=S)/N=C(\N)Nc2nc(C)c3ccccc3n2)c1	-5.9*
O=C(NCCc1ccccc1)C1CCCN(c2nnc(-n3cccc3)s2)C1 (stereo not given)	0.45
O=[N+]([O-])c1ccc(SCCO)c2nonc12	-4*
COC(=O)c1noc(C)c1C(=O)/C=C/N1CCCCC1	8.3
COc1ccc(CCNS(=O)(=O)c2cc(C(=O)Nc3ccc(Br)cc3)ccc2F)cc1OC	-0.28
CCN1CCN(C(=O)CNC(=O)Cn2cnc3c(c2=O)C2CCCCC2S3)CC1 (stereo not given)	0.02
ONc1nc2ccccc2nc1NO	-1.1
O=C(N/N=C/c1ccc(Br)cc1)c1ccc([N+](=O)[O-])o1	-1.5
CSc1ccc(C=C(C#N)C#N)cc1	-0.67
O=c1[nH]c(=S)c2c(n1N1CCOCC1)CCC2	-5*
CCc1ccc(S(=O)(=O)Nc2ccc3oc4c(c3c2)CC(C)CC4)cc1 (stereo not given)	-0.035
CCOc1ccc(C2(O)CN(c3ccc(OC)cc3)C3=[N+]2CCCC3)cc1 (stereo not given)	0.32
COc1cccc(C(=O)NN)c1	0.76
CSC(SC)=C(C#N)c1nc2ccccc2s1	-0.64
CC(=O)N1CC(=O)Nc2ccccc21	-0.05
SMILES	Ba CapD inh
CC1=NNC(=O)C1Cc1ccccc1 (stereo not given)	-0.42
O=C(Nc1ccc(Oc2ccccc2)cc1)C1c2ccccc2Oc2ccccc21	-0.61
CCCCCCCOc1ccc(C(=O)Oc2cccc(OC(=O)c3ccc(OCCCCCCC)cc3)c2)cc1	0.21
Cc1ccc(Nc2nc3nonc3nc2NC(C)(C)C)cc1C	-2
COc1cc(C2C(C#N)=C(N)Oc3n[nH]c(C)c32)cc(OC)c1OC(=O)N1CCOCC1 (stereo not given)	-0.24
COc1ccc(-c2[nH]ncc2CN2CCC(O)(c3ccc(Cl)cc3)CC2)cc1	-0.2
COC(=O)CNC(=O)c1nc(-c2ccccc2)oc1C(F)(F)F	-0.68
NC(=O)c1ccc[n+](CCO)c1	0.42
O=C(NCc1ccc(F)cc1)/C(=C/c1cccs1)c1ccccc1	-0.3
COc1cc(OC)nc(-c2ccc(C(=O)N3CCN(c4nc(C)cc(C)n4)CC3)cc2)n1	-0.24
O=C(O)/C=C\C(=O)Nc1ccccc1C(=O)O	5.8
O=C1CCCC2=C1C(c1cccs1)Nc1ccccc1N2 (stereo not given)	-3.5*
N#CC(C#N)=Cc1ccc(O)c(Cl)c1	-5.4*
Cc1ccc(C)c(Cn2cnc3c(nnn3Cc3ccccc3F)c2=O)c1	-0.81
O=C(/C=C/c1ccccc1)C1(O)CCCCC1	-0.89
COc1ccc(N/N=C(/C#N)S(=O)(=O)c2nsc(C)c2C#N)cc1	-5.8*
N=C1/C(=C/c2ccco2)C(=O)N=C2SC=C(c3ccccc3)N12	-0.14
